ROMK primary: modulates human ROMK potassium channel activity; P48048; Tet-inducible ROMK, thallium flux fluorescence; actives lie on both sides; B-score at 10 µM; 130,000 tested, 2% active; AID 1918;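 active means signal ratio slope over the read window, or its plate-corrected B-score, at least 3 SD from the plate mean, either direction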;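 further: B-score of the F/F0 ratio slope over 7 to 12 s after thallium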
Target sequence (P48048 whole entry, looked up): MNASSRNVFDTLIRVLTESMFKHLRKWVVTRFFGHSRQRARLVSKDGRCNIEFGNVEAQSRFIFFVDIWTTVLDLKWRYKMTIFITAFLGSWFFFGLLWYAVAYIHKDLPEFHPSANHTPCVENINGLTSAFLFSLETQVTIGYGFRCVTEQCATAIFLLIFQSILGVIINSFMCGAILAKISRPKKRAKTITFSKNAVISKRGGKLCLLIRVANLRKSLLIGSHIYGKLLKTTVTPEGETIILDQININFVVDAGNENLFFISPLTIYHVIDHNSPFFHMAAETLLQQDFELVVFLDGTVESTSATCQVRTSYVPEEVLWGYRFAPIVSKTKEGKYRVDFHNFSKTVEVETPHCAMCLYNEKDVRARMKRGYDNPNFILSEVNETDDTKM
Calpain2 inh: blocks pig calpain II enzyme activity; purified calpain II, fluorogenic peptide substrate, 30 min; inhibition, % at 16 µM; 220,000 tested, 0.37% active; AID 1236;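 active means inhibition above about 50%, limit read from the data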
Arbovirus inh: arbovirus infection inhibition; inhibition, % at 10 µM; arbovirus infection cell-based antiviral screen; 200,000 tested, 0.37% active; in the data active means inhibition above about 30%
HSV augment: increases HSV replication in cells; HSV replication augmentation in cells, fold increase; maximum fold increase; 220,000 tested, 0.005% active; AID 1956; in the data active means maximum fold increase above about 1.5; inconclusive means no clear call, values can overlap the other calls; tested in PC3 cells
HMGR II inh: E. faecalis class II HMG-CoA reductase inhibition; purified E. faecalis HMGR, NADPH absorbance 340 nm kinetic; AID 1066; 190,000 tested, 0.41% active; inhibition, % at 10 µM;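 active means inhibition above a set limit, the median over all tested compounds plus 3 SD, cut at about 9.5% in these data; inconclusive means no clear call, values can overlap the other calls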;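 further: enzyme runs in reverse so mevalonate oxidation gives rising NADPH absorbance; 0% = complete reaction with DMSO and 100% = background rate lacking mevalonate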
ROMK hit retest: confirmation of human ROMK potassium channel modulators; shares compounds with ROMK primary; ROMK thallium flux, fluorescence ratio; stronger effect = lower value; normalized thallium flux (F/F0 slope) at 10 µM; 3,000 tested, 54% active; AID 1917;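 active means Flux at 10 µM at least 3 SD below or above vehicle control mean in one or both replicates; inconclusive means no clear call, values can overlap the other calls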
Active calls of the source: *. Shown are actives, neighbours in structure and some others; about 2.1% of the full set was active somewhere.

How did COc1ccc(NC(=O)Nc2ccc(F)cc2)c(C)c1 do in these assays?
ROMK primary: -2.1*; Calpain2 inh: 8; Arbovirus inh: 2; HSV augment: inactive; HMGR II inh: -4; ROMK hit retest: 0.075

How did O=C1c2ccccc2C(=O)N1CCCCN(C(=O)c1cc2ccccc2oc1=O)c1ccc(Cl)cc1 do in these assays?
ROMK primary: -2.3*; Calpain2 inh: 28; Arbovirus inh: -1; HSV augment: inactive; HMGR II inh: -1; ROMK hit retest: 0.077

Results for COc1ccc(-c2nc(-c3ccc(NC(=O)c4ccncc4)cc3)no2)cc1OC ?
Calpain2 inh: -111; Arbovirus inh: -8; HSV augment: inactive; HMGR II inh: -5; ROMK hit retest: 0.079

How did O=C(C1=NOC(CNc2ncc(C(F)(F)F)cc2Cl)C1)N1CCOCC1 (configuration not stated) do in these assays?
ROMK primary: -0.02; Calpain2 inh: -23; Arbovirus inh: 1; HSV augment: inactive; HMGR II inh: -3

What do the screens show for `Cc1c(Nc2cc(Cl)c3nonc3c2[N+](=O)[O-])c(=O)n(-c2ccccc2)n1C`?
ROMK primary: -4.4*; Calpain2 inh: -4; Arbovirus inh: -32; HSV augment: inactive; HMGR II inh: 2; ROMK hit retest: 0.04*

What do the screens show for `CCOC(=O)Cc1c(Sc2ccccc2)c2cc(C)ccc2n1C`?
Calpain2 inh: -1; Arbovirus inh: 26; HSV augment: inactive; HMGR II inh: 0

What do the screens show for `COc1ccc(C)cc1NC(=O)c1ccccc1NS(=O)(=O)c1ccc(Cl)s1`?
ROMK primary: -3.7*; Calpain2 inh: 5; Arbovirus inh: -10; HSV augment: inactive; HMGR II inh: 1

Results for CC(C)OC(=O)C[N+](C)(C)CCN1C(=O)C2C(c3ccccc3)C=CC(c3ccccc3)C2C1=O (configuration not stated) ?
ROMK primary: -3.3*; Calpain2 inh: 26; Arbovirus inh: 7; HSV augment: inactive; HMGR II inh: -7; ROMK hit retest: inconclusive

What do the screens show for `NC(=O)c1oc2ccccc2c1NC(=O)C1COc2ccccc2O1` (configuration not stated)?
ROMK primary: -0.83; Calpain2 inh: -9; Arbovirus inh: 0; HSV augment: inactive; HMGR II inh: -4

How did COc1cc(/C=N/N=C(N)N)ccc1OCc1ccccc1Cl do in these assays?
ROMK primary: -3.7*; Calpain2 inh: 12; Arbovirus inh: -29; HSV augment: inactive; HMGR II inh: -1; ROMK hit retest: 0.055*

How did O=C(Nc1nnc(C2CCCCC2)s1)c1ccc(Br)s1 do in these assays?
Calpain2 inh: 29; Arbovirus inh: 18; HSV augment: inactive; HMGR II inh: -9

What do the screens show for `Cc1ccc(OCC(=O)Nc2cc(S(=O)(=O)N3CCOCC3)ccc2Cl)c([N+](=O)[O-])n1`?
Calpain2 inh: -20; HSV augment: inactive

How did CC(C)c1ccc(/C=C/C(=O)CCC(=O)O)cc1 do in these assays?
ROMK primary: 0.027; Calpain2 inh: -32; Arbovirus inh: 16; HMGR II inh: 3

What do the screens show for `Oc1c(Br)cc(Br)cc1C=Nc1ccc2c(c1)OCO2`?
ROMK primary: 3.4*; Calpain2 inh: -25; Arbovirus inh: -12; HSV augment: inactive; HMGR II inh: -1; ROMK hit retest: 0.11*

Results for O=C(Nc1ccc(N=Nc2ccccc2)c(NC(=O)C2CCCO2)c1)C1CCCO1 (configuration not stated) ?
Calpain2 inh: -31; Arbovirus inh: 1; HSV augment: inactive; HMGR II inh: -10

How did CCOC(=O)Nc1nc(-c2ccccc2)c(C(=O)c2ccccc2)s1 do in these assays?
ROMK primary: 3.6*; Calpain2 inh: 7; Arbovirus inh: -3; HSV augment: inactive; HMGR II inh: -1; ROMK hit retest: 0.082

Results for Cc1cc(C)c(C)c(S(=O)(=O)N[C@@H](C)C(=O)OCC(N)=O)c1C ?
ROMK primary: -0.022; Calpain2 inh: -3; Arbovirus inh: 3; HSV augment: inactive; HMGR II inh: -3

What do the screens show for `O=C(C1CCN(CCCc2ccccc2)CC1)N(CCc1ccccc1)Cc1ccccc1`?
ROMK primary: -5*; Calpain2 inh: -1; Arbovirus inh: -37; HMGR II inh: 0; ROMK hit retest: 0.05*

Results for CCOC(=O)N/N=C/c1c(F)cccc1F ?
ROMK primary: -0.44; Calpain2 inh: -4; Arbovirus inh: 1; HSV augment: inactive; HMGR II inh: 0

How did CCOc1ccc(NC(=S)N(CCCN2CCOCC2)Cc2cn(C)c3ccccc23)cc1 do in these assays?
ROMK primary: -0.74; Calpain2 inh: -11; Arbovirus inh: -7; HSV augment: inactive; HMGR II inh: -6

Source: PubChem (several laboratories)
